This passage reports inhibition results from PubChem BioAssay AID485 (The Scripps Research Institute Molecular Screening Center, 2006).

Out of some 170,000 compounds screened, about 460 (0.27%) were called active.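 How the source made its calls: active means inhibition above the plate cutoff, the mean inhibition of test wells on that plate plus 3 SD (cut at about 28% in these data); inactive means the rest.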 The entries come from a sample that favours actives as a whole.

For this test, the target named is Sphingosine 1-phosphate receptor 3 (Homo sapiens) (UniProt Q99500). The test can be described thus: S1P3 receptor antagonists, primary screen, cell-based (AID 485).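 Further: cells challenged with S1P at its EC80 of 0.8 µM; blue over green emission ratio from cleaved BLA substrate after 4 h stimulation; 0% = S1P-stimulated wells and 100% = unstimulated DMSO-only wells.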 Conditions: CHO S1P3 NFAT-BLA reporter, FRET fluorescence, antagonist mode; at 4.98 µM; hits give high values.
Chain of Sphingosine 1-phosphate receptor 3 (Homo sapiens) (Q99500 whole entry, looked up): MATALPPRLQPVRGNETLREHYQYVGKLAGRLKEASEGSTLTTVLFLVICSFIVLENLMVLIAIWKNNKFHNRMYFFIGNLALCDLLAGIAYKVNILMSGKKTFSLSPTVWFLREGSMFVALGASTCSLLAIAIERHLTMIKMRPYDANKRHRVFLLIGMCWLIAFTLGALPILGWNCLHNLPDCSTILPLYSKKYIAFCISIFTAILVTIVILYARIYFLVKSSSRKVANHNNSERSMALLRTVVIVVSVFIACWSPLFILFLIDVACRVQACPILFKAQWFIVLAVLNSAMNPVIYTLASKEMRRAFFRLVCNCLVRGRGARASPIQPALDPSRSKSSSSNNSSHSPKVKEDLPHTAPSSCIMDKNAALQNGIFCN
In the case of `COc1ccc(CS(=O)/C(Cl)=C(/Cl)C(=O)Nc2ccc(OC)nc2)cc1` (centres undefined), the inhibition was 56.4% (active).

Consider `CNC(=O)Nc1cc(C(C)(C)C)no1`, for which the inhibition was 92.8% (active).

Turning to `O=C(CSc1nc2ccccc2[nH]1)c1cccs1`, the inhibition was -5% (inactive).

For the compound `CCC(=O)/C=C1\Sc2ccccc2N1CC`, the inhibition was 1.3% (inactive).

Consider `O=C(Cc1ccccc1)NCc1ccc(F)cc1`, for which the inhibition is -11% (inactive).

As to `COc1ccc(CNC(=O)CCC(=O)Nc2nnc(C(C)C)s2)cc1`, the inhibition is -0.16% (inactive).

With `O=C(Nc1ccc(N2CCN(C(=O)c3ccccc3)CC2)c(Cl)c1)c1ncn[nH]1`, the inhibition is 7.3% (inactive).

For the compound `CC/C(=N\NC(=S)NC(C)C)c1ccc(OC(F)F)cc1`, the inhibition was 0.35% (inactive).

For `CCOC(=O)c1oc2c(CN3CCN(CCO)CC3)c(O)c(CC)cc2c(=O)c1-c1nc2ccccc2s1`, the inhibition is -10.5% (inactive).

On to `COc1ccc(NC(=O)CN2C(=O)CSC2=O)cc1`, for which the inhibition was 4.71% (inactive).

With `CC12CN3CCN(CC(C3)/C1=N\NC(=O)c1ccccc1N)C2`, the inhibition was -5.45% (inactive).

Regarding `COc1ccc(N=C(C)c2sc3ccccc3c2O)cc1`, the inhibition was 6.44% (inactive).

With `CCCN(CCC)CC(O)COc1ccccc1C(=O)Nc1ccccc1` (centres undefined), the inhibition is -9.63% (inactive).

Regarding `O=C(NCc1ccco1)C1CCCN1S(=O)(=O)c1ccccc1C(F)(F)F` (centres undefined), the inhibition is 5.85% (inactive).

Regarding `O=C(N/N=C/c1cccc([N+](=O)[O-])c1)c1ccncc1`, the inhibition was -7.73% (inactive).

Regarding `OC1CCCN(c2ncnc3c2nnn3Cc2c(F)cccc2Cl)C1` (centres undefined), the inhibition is -7.85% (inactive).

Regarding `O=C(N/N=C/c1coc2ccccc2c1=O)c1cc2ccccc2o1`, the inhibition was 30.4% (active).

Consider `CCOc1ccc2sc(NS(=O)(=O)c3ccc(N)cc3)nc2c1`, for which the inhibition is -8.22% (inactive).

For `CC(NCc1ccccc1OC1CCCC1)c1ccccc1` (centres undefined), the inhibition was 3.22% (inactive).

For `NS(=O)(=O)c1ccc(NC(=O)COC(=O)c2cc3ccccc3oc2=O)cc1`, the inhibition is 11.2% (inactive).

Turning to `COc1ccc(NS(=O)(=O)c2ccc(Oc3c(C#N)cccc3C#N)cc2)cc1`, the inhibition was 1.93% (inactive).

In the case of `CCOC(=O)C1=C(C)N=C2c3ccccc3C(=O)C2C1c1ccc(Br)cc1` (centres undefined), the inhibition is 60% (active).

Consider `CN(C)c1ccc(NC(=O)CSc2n[nH]c(-c3ccco3)n2)cc1`, for which the inhibition is -1.38% (inactive).

On to `Nc1c(C(=O)c2cccs2)sc2nsc(SCCN3CCCCC3)c12`, for which the inhibition is 28.7% (active).

As for `COc1ccc(-n2ncc3c(N4CCc5ccccc54)ncnc32)cc1`, the inhibition was 13.4% (inactive).

For `CCCCCC1CCC(c2nnc(SCC(C)=O)o2)CC1` (centres undefined), the inhibition was -22.3% (inactive).

As for `Nc1cc(C(F)(F)F)ccc1N1CCOCC1`, the inhibition is 8.92% (inactive).

In the case of `CCOc1cnc(-c2c(-c3ccccc3Cl)noc2C)o1`, the inhibition was -6.23% (inactive).

In the case of `CC(C)Oc1ccc(CCC(=O)NNC(=S)NCc2ccccc2)cc1`, the inhibition is 11.1% (inactive).

As for `Cc1c(NC(=O)C(=O)N/N=C/c2cccs2)c(=O)n(-c2ccccc2)n1C`, the inhibition was -2.98% (inactive).

Take `C=CCOC(=O)C1=C(C)N=C2SCCC(=O)N2C1/C=C/c1ccccc1OC` (centres undefined): the inhibition is -1.87% (inactive).

As for `CCCCC(=O)NCc1ccc(F)cc1`, the inhibition is 6.82% (inactive).

For the compound `Nc1ccc(SCCN2C(=O)c3ccccc3C2=O)cc1`, the inhibition is 91.7% (active).

As to `CN(C)CCCN(Cc1cc2cc3c(cc2[nH]c1=O)OCCO3)C(=O)NC1CCCCC1`, the inhibition is -12.8% (inactive).

In the case of `CCc1ccc(C(=O)OCC(=O)NCC(F)(F)F)cc1`, the inhibition was -9.42% (inactive).

In the case of `O=C(CN1CCCCC1)Nc1ccccc1Cl`, the inhibition is -9.78% (inactive).

Regarding `COc1ccc(CCNC2=CC(=O)CC(C)(C)C2)cc1`, the inhibition is -7.01% (inactive).

Take `CC1=NNC(=O)C1CC(=O)N/N=C/c1ccncc1` (centres undefined): the inhibition was -24.4% (inactive).

Take `COc1ccc(C2=NN(c3nc4ccccc4s3)C(=O)C2)cc1`: the inhibition is -9.89% (inactive).

As for `O=C(NCCN1CCOCC1)c1ccc2c(c1)N(Cc1ccc(Cl)cc1)CCS2`, the inhibition is 1.26% (inactive).

Consider `CN(C)/C=C(/C(=O)c1ccc(Cl)c(Cl)c1)c1nnnn1-c1ccccc1`, for which the inhibition was 1.6% (inactive).

With `CCN(CC)CCN(C(=O)c1ccc(N2C(=O)CCC2=O)cc1)c1nc2cc3c(cc2s1)OCO3`, the inhibition was -4.37% (inactive).

In the case of `COc1cc2[nH]c(=O)n(Cc3ccc(C(=O)NC4CCN(Cc5ccccc5)CC4)cc3)c(=O)c2cc1OC`, the inhibition is -15.1% (inactive).

`COc1cc(OC)cc(/C(N)=N/O)c1`: the inhibition is 9.29% (inactive).

For the compound `Cc1ccc(S(=O)(=O)N(CC(=O)NN=C2CCN(C)CC2)c2ccc(F)cc2)cc1`, the inhibition was 4.23% (inactive).

With `O=C(O)c1ccccc1OCc1ccccc1Cl`, the inhibition was 8.64% (inactive).

Turning to `O=C(O)CC12CC3CC(C1)CC(n1ncc(NCc4ccc(F)cc4)c(Cl)c1=O)(C3)C2`, the inhibition is -16.8% (inactive).

For the compound `CCC(C)c1ccc(NC(=S)NCc2ccccn2)cc1` (centres undefined), the inhibition is 6.58% (inactive).

Regarding `Cc1cc(=O)oc2cc(OCCC[n+]3ccccc3)ccc12`, the inhibition is 0.67% (inactive).

Regarding `CC1CCN(C(=S)c2cccc([N+](=O)[O-])c2)CC1`, the inhibition was -0.25% (inactive).

As for `Cc1ccc(NC(=O)Nc2cc(-c3ccccc3)nn2C)cc1Cl`, the inhibition was 6.92% (inactive).

Consider `O=C(NCc1nnc(SCC(=O)N2CCCc3ccccc32)o1)c1ccccc1F`, for which the inhibition is -7.71% (inactive).

Take `COc1ccccc1Nc1nc(N)nc(CSC(=S)N2CCOCC2)n1`: the inhibition was 3% (inactive).

With `Cc1ccc(/C=C/C(=O)O)cc1S(=O)(=O)N1CCC(Cc2ccccc2)CC1`, the inhibition is -2.15% (inactive).

Take `C/C(CC(=O)Nc1cccc(C(F)(F)F)c1)=N\NC(=O)C(=O)NCC(C)C`: the inhibition is -5.61% (inactive).

For the compound `CCOC(=O)N1CCN(c2c(NCCN3CCN(c4ccccc4F)CC3)c(=O)c2=O)CC1`, the inhibition was -1.55% (inactive).

`CC(C)C(=O)Nc1ccc2oc(=O)ccc2c1`: the inhibition was -11.4% (inactive).

With `CSc1ccc(CN(C)CC(=O)NCc2ccc(F)cc2)cc1`, the inhibition is 30.2% (active).

For the compound `OCCC1CN(Cc2ccccc2-c2ccco2)CCN1Cc1ccsc1` (centres undefined), the inhibition is -6.06% (inactive).

For `O=C(CS(=O)(=O)Cc1ccccc1)NCC1CCCO1` (centres undefined), the inhibition was 9.8% (inactive).

Regarding `CN(c1ccccc1)S(=O)(=O)c1ccc(Cl)c(C(=O)OCC(N)=O)c1`, the inhibition was -15.6% (inactive).

Regarding `COc1ccccc1C1CCN(C(=S)Nc2ccc(Br)cc2)CC1`, the inhibition is 7.17% (inactive).

In the case of `C[C@@H](NC(=O)OC(C)(C)C)c1nnc(S(=O)(=O)Cc2ccccc2)o1`, the inhibition is -3.71% (inactive).

`CCOc1ccc(/C=C2\SC(=S)N(NC(=O)c3ccncc3)C2=O)cc1OC`: the inhibition is 6.85% (inactive).

With `COc1cccc(OC)c1C(=O)NC(=S)NCc1ccco1`, the inhibition was -6.79% (inactive).

As to `Cc1nn(-c2ccc([N+](=O)[O-])cc2)c(N)c1-c1ccccc1`, the inhibition is -7.46% (inactive).

For `Cc1c(NC(=O)CSc2nnnn2-c2ccc(C(=O)O)cc2)c(=O)n(-c2ccccc2)n1C`, the inhibition was 7.84% (inactive).

On to `O=C(NCCCNc1ccc([N+](=O)[O-])cc1Cl)c1ccccc1F`, for which the inhibition was -0.7% (inactive).

For `COc1cc(NS(=O)(=O)c2ccc(NC(=O)c3ccc(S(=O)(=O)N4CCCCC4)cc3)cc2)ncn1`, the inhibition is -13.9% (inactive).

As for `CCOC(=O)c1cn(CC)c2cc(F)c(F)cc2c1=O`, the inhibition was 1.3% (inactive).

For `Cc1nc2cc(NC(=O)NC3CC3)ccc2n1C`, the inhibition is -13.8% (inactive).

Consider `O=Cc1ccc(OCc2cn3ccccc3n2)cc1`, for which the inhibition is -13.1% (inactive).

For the compound `CS(=O)(=O)c1ccc2nc(NC(=O)c3ccc(N4CCCC4=O)cc3)sc2c1`, the inhibition was -4.82% (inactive).

Regarding `O=C(c1ccc(F)cc1)n1cc(C(=S)N2CCOCC2)c2ccccc21`, the inhibition was 16.1% (inactive).

For `O=C(Nc1ccccc1Cl)c1ccc2nsnc2c1`, the inhibition is 0.3% (inactive).

On to `CC(C)c1cc(NCc2ccccn2)n2c(nc3ccccc32)c1C#N`, for which the inhibition is -17.9% (inactive).

`CC(C)CNC(=O)C(=O)NCc1ccccc1`: the inhibition was 1.01% (inactive).

`O=C(O)CSCc1nc2ccccc2s1`: the inhibition was -27.1% (inactive).

For `CC(NC(=O)C(=O)N/N=C/c1ccc(Cl)cc1)c1ccccc1` (centres undefined), the inhibition is -3.11% (inactive).

Consider `COc1ccccc1-n1c(SCC(=O)O)nc2sc3c(c2c1=O)CCC3`, for which the inhibition is -7.86% (inactive).

As to `CCOC(=O)CN(C(=O)COc1nc(-c2ccccc2)cc(C)c1C#N)c1ccc(F)cc1`, the inhibition is -12.8% (inactive).

`COc1ccc(CN2C(=O)C(C)S/C2=N/N=C/c2ccco2)cc1` (centres undefined): the inhibition was -5.66% (inactive).

With `COc1cc2c(cc1O)[C@H](Cc1ccc(Oc3cc(C[C@@H]4NCCc5cc(OC)c(O)cc54)ccc3O)cc1)NCC2`, the inhibition was -12.9% (inactive).

As for `COc1ccc(Cc2cc(-c3ccc(F)cc3)n[nH]c2=O)cc1`, the inhibition was 16.1% (inactive).

As to `Cc1ccc(-n2ncc3c(N4CCN(c5ccc(F)cc5)CC4)ncnc32)c(C)c1`, the inhibition was 27.2% (inactive).

Take `COc1ccc(NC(=S)NCCNC(C)=O)cc1`: the inhibition was 12.8% (inactive).

In the case of `CC(=O)c1c(C)[nH]c(C(=O)COC(=O)c2cccc(S(=O)(=O)N(C)c3ccccc3)c2)c1C`, the inhibition was 37.9% (active).

`O=C(NNS(=O)(=O)Cc1ccccc1)c1ccc([N+](=O)[O-])cc1`: the inhibition was -6.72% (inactive).

In the case of `O=S1(=O)CC/C(=N\Nc2ccc(F)cc2)c2ccsc21`, the inhibition is 3.45% (inactive).

Turning to `Cc1cc(N/N=C/c2ccccc2F)c2ccccc2n1`, the inhibition is -3.58% (inactive).

Consider `CSCCNCc1cn(-c2ccc(F)cc2F)nc1-c1ccccc1C`, for which the inhibition was -21.2% (inactive).

For `COc1cccc(CC2(CO)CCCN(Cc3nc(-c4cccs4)oc3C)C2)c1` (centres undefined), the inhibition was -7.51% (inactive).

`Cc1cc(=O)oc2cc(OCC(=O)Nc3nnc(C4CC4)s3)ccc12`: the inhibition was 6.03% (inactive).

In the case of `CCNc1nc(Oc2ccc(C(=O)OC)cc2)nc(N2CCOCC2)n1`, the inhibition is -9.79% (inactive).

By inhibition is commonly meant the change of the read-out against control, counted positive when it falls.
